Inconclusive results are not listed. Active and inactive are the calls of the source. The call rests on the fitted dose curve; in most records, active means well fitted inhibition curve with a large enough effect; inconclusive means small, poorly fitted or top-dose-only effect; inactive means flat fitted curve, though single readings scatter.
How the values were obtained:
Assay in all cases: qHTS profiling for inhibitors of Plasmodium falciparum proliferation (AID 504749); further: nearly all actives have a fitted effect of over 60% in size
Details in all cases: P. falciparum in erythrocytes, SYBR Green DNA, 72 h; series mostly up to 28.7 µM
[1] = tested on: CP286
Procedure, shortened: (§1)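 Infected RBCs, 0.3% parasitemia/2.5% Hct final; cpd 72 h, 37 C, 5% CO2; lysis buffer with saponin/triton/SYBR Green I, o/n RT dark; FI 485/535; norm. to artemisinin (0.29 uM) and DMSO.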

[2] = tested on: CP291
Procedure, shortened: as §1

[3] = tested on: CP297
Procedure, shortened: as §1

[4] = tested on: CP305
Procedure, shortened: as §1

[5] = tested on: CP315
Procedure, shortened: as §1

[6] = tested on: CP325
Procedure, shortened: as §1

[7] = tested on: CP329
Procedure, shortened: as §1

[8] = tested on: CP335
Procedure, shortened: as §1

[9] = tested on: DFO2036
Procedure, shortened: as §1

[10] = tested on: DIV30
Procedure, shortened: as §1

[11] = tested on: Dd2
Procedure, shortened: as §1

[12] = tested on: ECU
Procedure, shortened: as §1

[13] = tested on: FAB9
Procedure, shortened: as §1

[14] = tested on: HB3
Procedure, shortened: as §1

[15] = tested on: ICS
Procedure, shortened: as §1

[16] = tested on: JCK
Procedure, shortened: as §1

[17] = tested on: N140
Procedure, shortened: as §1

[18] = tested on: DIV14
Procedure, shortened: as §1

[19] = tested on: DIV17
Procedure, shortened: as §1

[20] = tested on: GB4
Procedure, shortened: as §1

Measured: Potency
Potency means the concentration at half of the fitted maximal effect.

COc1cc([C@H]2Oc3cc([C@H]4Oc5cc(O)cc(O)c5C(=O)[C@@H]4O)ccc3O[C@@H]2CO)ccc1O
active: [10] 19 µM | [15] 8.91 µM
not listed: [17] | [18] | [19] | [20]
inactive: all other assays above

CCC(C(=O)OCCOCCN(CC)CC)c1ccccc1 (configuration not stated)
active: [3] 15.1 µM
not listed: [8] | [11] | [18] | [19] | [20]
inactive: all other assays above

CCN(CC)CCNc1ccc(CO)c2sc3ccccc3c(=O)c12
active: [1] 2 µM | [2] 4.78 µM | [3] 1.69 µM | [4] 3.79 µM | [5] 6.01 µM | [6] 4.78 µM | [7] 4.78 µM | [8] 1.51 µM | [9] 0.447 µM | [18] 4.26 µM | [19] 2.39 µM | [10] 9.53 µM | [11] 2.24 µM | [12] 0.708 µM | [20] 1.2 µM | [14] 8.91 µM | [15] 2 µM | [16] 11.2 µM | [17] 0.708 µM

COc1cc(N)c(Cl)cc1C(=O)NC1CCN(Cc2ccccc2)CC1
not listed: [10] | [20]
inactive: all other assays above

CCCCC(CC)COC(=O)c1ccc(N(C)C)cc1 (configuration not stated)
not listed: [18]
inactive: all other assays above

OCCOCCN1CCN(C2=Nc3ccccc3Sc3ccccc32)CC1
not listed: [11] | [15] | [18]
inactive: all other assays above

C=CCN1CCc2nc(N)sc2CC1
not listed: [8] | [15]
inactive: all other assays above

CCCCc1cc2ccccc2c(OCCN(C)C)n1
not listed: [11] | [15] | [20]
inactive: all other assays above

CCc1ccc(C(=O)C(C)CN2CCCCC2)cc1 (configuration not stated)
not listed: [19]
inactive: all other assays above

O=C(c1ccc(F)cc1)C1CCN(CCn2c(=S)[nH]c3ccccc3c2=O)CC1
active: [1] 3.98 µM | [2] 6.75 µM | [3] 6.75 µM | [4] 6.75 µM | [5] 15.1 µM | [6] 7.57 µM | [7] 6.75 µM | [9] 5.62 µM | [19] 13.5 µM | [10] 12 µM | [11] 11.2 µM | [12] 4.47 µM | [20] 12 µM | [14] 11.2 µM | [15] 5.01 µM | [16] 11.2 µM | [17] 5.01 µM

COc1ccc(C(=O)c2ccccc2O)c(O)c1
active: [15] 2.51 µM
not listed: [10] | [16] | [17] | [18] | [19] | [20]
inactive: all other assays above

CC(=O)O[C@]1(C(C)=O)CC[C@H]2[C@@H]3C=C(Cl)C4=CC(=O)CC[C@]4(C)[C@H]3CC[C@@]21C
inactive: [13] | [16]
active: [1] 10 µM | [2] 15.1 µM | [3] 9.53 µM | [4] 13.5 µM | [6] 15.1 µM | [15] 10 µM
